A short description of experiment [1]: qHTS to identify inhibitors of the type 1 interferon - major histocompatibility complex class I in skeletal muscle: primary screen against the NCATS Pharmaceutical Collection (AID 1347407). For activity change, negative = inhibition: % is set by controls: 0 for no effect and ±100 for the full control effect.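 Note: luminescence of HiBiT knocked into endogenous HLA-B as interferon-induced MHC class I level.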 Note: potency is the fitted concentration of half-maximal effect. An outline of the steps: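 HLA-B HiBiT myoblasts, dexamethasone-free growth medium + 4 ng/ml IFN-b; compounds pinned 1 h after seeding, […] from 46 uM; 24 h, 37 C, 5% CO2; lytic HiBiT detection, 10 min RT, luminescence.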

Experiment [2] addresses Protein phosphatase 1D (Homo sapiens) (UniProt O15297). Nature of the experiment: RapidFire Mass Spectrometry qHTS Assay for Modulators of WT P53-Induced Phosphatase 1 (WIP1) (AID 1347424).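 Note: amount of dephosphorylated VEPPL-S-QETFS peptide product formed by WIP1; series mostly up to about 63 µM; plate controls were DMSO wells for no effect and GSK830371 inhibitor control at 10 µM for full effect.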 Put shortly:
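WIP1 (10 nM final) was preincubated 1 h at room temperature with compounds in Tris-HCl pH 7.5, 30 mM MgCl2, TCEP, EGTA, BSA; 2 uM VEPPL-pS-QETFS phosphopeptide was added for 5 min, quenched with formic acid, and dephosphorylated product quantified by RapidFire MS.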

For experiment [3] the target is unchanged. The experiment can be described thus: Rhodamine-PBP qHTS Assay for Modulators of WT P53-Induced Phosphatase 1 (WIP1) (AID 1347425). Note: % of control where 0% means no effect. An outline of the steps: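 Read-out: Rhodamine-PBP fluorescence (ex 525/em 598 nm) for released Pi, read each minute for 11 min after adding 10 uM VEPPL-pS-QETFS; signal taken as f1 minus pre-substrate f0. Enzyme 5 nM WIP1 with 1 hr room-temperature compound preincubation.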

Experiment [4] is described as follows: Primary qHTS for inhibitors of La Crosse Virus (LACV) - induced cell death in SH-SY5Y cells (AID 1508616).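 Note: top concentration of the series differs between compounds; 0% = infected DMSO wells and 100% = uninfected DMSO wells; higher means more rescue of cells from virus-induced death.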 An outline of the steps:
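Protection against LACV-induced cell death is scored in SH-SY5Y cells exposed to compounds and virus (0.01 MOI) for 6 days. Data normalized to virus-infected DMSO wells and virus-free DMSO wells.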

Structures are written as SMILES. Inconclusive results are not listed. Values without a mark were called inactive. Active and inactive are the calls of the source. Calls come from the whole dose curve; as a rule, active = well fitted curve in the direction sought with a large enough effect; inconclusive = small, poorly fitted or top-dose-only effect, or another doubt; inactive = no such curve, though single readings can be large; an effect the other way counts as inactive or inconclusive.

We go through 32 compounds from PubChem BioAssay (NCATS).

Chain of Protein phosphatase 1D (Homo sapiens) (O15297 whole entry, looked up): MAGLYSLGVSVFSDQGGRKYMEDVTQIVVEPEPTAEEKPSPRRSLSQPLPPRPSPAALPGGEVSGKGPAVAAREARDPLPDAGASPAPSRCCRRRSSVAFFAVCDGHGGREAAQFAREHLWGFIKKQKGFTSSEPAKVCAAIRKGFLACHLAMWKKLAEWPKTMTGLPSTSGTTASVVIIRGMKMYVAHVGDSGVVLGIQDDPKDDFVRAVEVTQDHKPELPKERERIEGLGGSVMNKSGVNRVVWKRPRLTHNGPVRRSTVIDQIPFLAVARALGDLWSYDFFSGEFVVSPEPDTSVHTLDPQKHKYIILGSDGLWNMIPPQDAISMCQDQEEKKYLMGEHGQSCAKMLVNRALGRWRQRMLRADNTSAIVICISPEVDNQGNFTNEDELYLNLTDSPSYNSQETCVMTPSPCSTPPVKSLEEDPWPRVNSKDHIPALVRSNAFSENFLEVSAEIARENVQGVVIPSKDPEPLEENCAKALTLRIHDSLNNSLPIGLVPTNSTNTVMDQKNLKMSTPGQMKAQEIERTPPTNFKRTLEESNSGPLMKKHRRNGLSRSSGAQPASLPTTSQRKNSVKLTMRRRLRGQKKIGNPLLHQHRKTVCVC

Regarding `C#CC1(O)CC[C@H]2[C@@H]3CCC4=CCCC[C@@H]4[C@H]3CC[C@@]21C` (stereo not given in full), the Potency result in experiment [1], in experiment [2] and in experiment [4] was “inactive” each time. In addition, in experiment [3], the result was inactive.
As for `N=C(N)N`, the Potency result in experiment [1], in experiment [2] and in experiment [4] was “inactive” throughout. Also, the compound was classed as inactive in experiment [3].
In the case of `COC(=O)c1nc(Cl)c(Cl)nc1N`, in experiment [1], the Potency was 10.5 µM (active). Besides, the Potency result in experiment [2] was “inactive”. Besides, in experiment [3], the compound was called inactive.
In the case of `CCCCCCCC/C=C/C(=O)O`, the Potency entry in experiment [1], in experiment [2] and in experiment [4] was “inactive” throughout. In addition, the outcome in experiment [3] was inactive.
Consider `CC1(C)S[C@@H]2[C@H](NC(=O)[C@H](N)c3ccccc3)C(=O)N2[C@H]1C(=O)O`, for which the Potency entry in experiment [1], in experiment [2] and in experiment [4] was “inactive” each time. Further, the compound was called inactive in experiment [3].
As to `COc1cccc2c1C(=O)c1c(O)c3c(c(O)c1C2=O)C[C@@](O)(C(=O)CO)C[C@@H]3O[C@H]1C[C@H](N)[C@H](O[C@@H]2CCCCO2)[C@H](C)O1`, the Potency entry in experiment [1] and in experiment [2] was “inactive” throughout. The outcome in experiment [3] was inactive.
As to `C/C(=N\O)c1ccc(OCC(=O)N2CCCCC2)cc1`, the Potency entry in experiment [1], in experiment [2] and in experiment [4] was “inactive” in each case. Further, in experiment [3], the compound was classed as inactive.
`CC(C(=O)O)c1ccc(C(=O)c2ccccc2)s1` (stereo not given): the Potency result in experiment [1], in experiment [2] and in experiment [4] was “inactive” in each case. Also, in experiment [3], the compound was called inactive.
In the case of `N=C1N=C(N)c2cc3ccccc3cc21`, the Potency entry in experiment [1], in experiment [2] and in experiment [4] was “inactive” throughout. Besides, the outcome in experiment [3] was inactive.
As to `c1ccc2sc(SN3CCOCC3)nc2c1`, the Potency result in experiment [1], in experiment [2] and in experiment [4] was “inactive” each time. For the same compound, the outcome in experiment [3] was inactive.
`O=C1CN(/N=C/c2ccc([N+](=O)[O-])o2)C(=O)N1`: the Potency entry in experiment [1], in experiment [2] and in experiment [4] was “inactive” throughout. Further, the compound was called inactive in experiment [3].
For `c1ccc2sc(SSc3nc4ccccc4s3)nc2c1`, the Potency result in experiment [1] and in experiment [2] was “inactive” throughout. Besides, in experiment [3], the result was inactive. Also, the activity change in experiment [4] was 7.43% [at 1.78 µM].
On to `CCCCCCOc1ccccc1C(N)=O`, for which the Potency entry in experiment [1], in experiment [2] and in experiment [4] was “inactive” each time. In addition, the compound was classed as inactive in experiment [3].
In the case of `CC(C(=O)O)c1ccc(C(=O)c2cccs2)cc1` (stereo not given), the Potency result in experiment [1], in experiment [2] and in experiment [4] was “inactive” throughout. Further, the result in experiment [3] was inactive.
As for `Nc1ccc([N+](=O)[O-])cc1O`, the Potency entry in experiment [1] and in experiment [2] was “inactive” in each case. For the same compound, in experiment [3], the outcome was inactive.
As to `CCOC(=O)c1ccccc1O`, the Potency entry in experiment [1], in experiment [2] and in experiment [4] was “inactive” throughout. Also, the compound was classed as inactive in experiment [3].
In the case of `Cc1c(C(=O)O)c(O)cc2c1C(=O)c1c(O)c([C@@H]3O[C@H](CO)[C@@H](O)[C@H](O)[C@H]3O)c(O)c(O)c1C2=O`, the Potency entry in experiment [1], in experiment [2] and in experiment [4] was “inactive” throughout. For the same compound, the compound was called inactive in experiment [3].
As for `COc1ccnc2c1CCCCC2S(=O)c1nc2ccccc2[nH]1` (stereo not given), the Potency entry in experiment [1], in experiment [2] and in experiment [4] was “inactive” each time. Besides, the call in experiment [3] was inactive.
As to `Cc1c(N)c(=O)n(-c2ccccc2)n1C`, the Potency entry in experiment [1], in experiment [2] and in experiment [4] was “inactive” each time. The compound was classed as inactive in experiment [3].
Take `CCCCCCCCCCCCCCCCCC(=O)O`: the Potency result in experiment [1], in experiment [2] and in experiment [4] was “inactive” each time. Moreover, the compound was classed as inactive in experiment [3].
For `c1ccc(CCNc2nc(-c3ccccc3)cs2)cc1`, the Potency entry in experiment [1], in experiment [2] and in experiment [4] was “inactive” in each case. In addition, the compound was classed as inactive in experiment [3].
As for `O=C(O)/C=C\C(=O)O`, the Potency result in experiment [1], in experiment [2] and in experiment [4] was “inactive” each time. Moreover, in experiment [3], the outcome was inactive.
As for `CO[C@@]1(NC(=O)Cc2cccs2)C(=O)N2C(C(=O)O)=C(COC(N)=O)CS[C@@H]21`, the Potency result in experiment [1], in experiment [2] and in experiment [4] was “inactive” each time. Besides, in experiment [3], the outcome was inactive.
For the compound `O=C(CS)Nc1ccccc1`, the Potency result in experiment [1], in experiment [2] and in experiment [4] was “inactive” throughout. For the same compound, the outcome in experiment [3] was inactive.
On to `Cc1nc2ccccc2n1Cc1ccc(Cl)cc1`, for which the Potency entry in experiment [1], in experiment [2] and in experiment [4] was “inactive” each time. Further, the call in experiment [3] was inactive.
On to `CN1CCN(c2cc3c(nn2)Oc2ccccc2N3C)CC1`, for which the Potency result in experiment [1] and in experiment [2] was “inactive” each time. For the same compound, in experiment [3], the result was inactive. In addition, in experiment [4], the activity change is 13.6% [at 1.78 µM].
On to `CN(C)CCn1nnnc1SCC1=C(C(=O)O)N2C(=O)[C@@H](NC(=O)Cc3csc(N)n3)[C@H]2SC1`, for which the Potency result in experiment [1], in experiment [2] and in experiment [4] was “inactive” each time. Further, the call in experiment [3] was inactive.
For `O=C(O)Cc1ccc(-c2ccccc2)cc1`, the Potency result in experiment [1], in experiment [2] and in experiment [4] was “inactive” throughout. The compound was classed as inactive in experiment [3].
As to `Cc1ccc2c(n1)Oc1ccc(C(C)C(=O)OCC(=O)N(C)C)cc1C2` (stereo not given), the Potency result in experiment [1], in experiment [2] and in experiment [4] was “inactive” in each case. In experiment [3], the outcome was inactive.
As for `CC(C)OC(=O)c1cc(C(=O)OC(C)C)cc([N+](=O)[O-])c1`, the Potency result in experiment [1], in experiment [2] and in experiment [4] was “inactive” in each case. In experiment [3], the call was inactive.
In the case of `CCCCCCCCCCCCCCCC(=O)OC(C)C`, the Potency result in experiment [1], in experiment [2] and in experiment [4] was “inactive” each time. The compound was called inactive in experiment [3].
As to `O=C(O)Cc1cccc(-c2cc(CCCCCCc3ccc(O[C@H]4O[C@H](CO)[C@@H](O)[C@H](O)[C@@H]4O)c(-c4cccc(CC(=O)O)c4)c3)ccc2O[C@H]2O[C@H](CO)[C@@H](O)[C@H](O)[C@@H]2O)c1`, the activity change, negative = inhibition in experiment [1] was -3.38% [at 0.727 µM]; in experiment [2] it was -6.57% [at 0.505 µM]; in experiment [3] it was -0.323% [at 0.575 µM]. In experiment [4], the activity change was -19% [at 0.0343 µM].
